# Out of some 190,000 compounds screened, about 930 (0.49%) were called active. The list shows a part of the results. Measured potencies and affinities stand elsewhere. Values without a mark were called inactive.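 How the source made its calls: active means z-score of insulin promoter reporter brightness in nuclei below -3 at 5 µM, with at least 500 cells counted; inconclusive means wells with under 500 cells, flagged as toxic or sparse; inactive means the rest.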
# Assay: insulin promoter down-regulators in MIN6 cells, imaging, high-content screening, mouse beta cells (AID 1628)
# Details: MIN6 insulin promoter GFP reporter, at 5 µM, hits give low values
row,Structure (SMILES),z-score
1,CC(C)OC(=O)c1c2c(n3ccccc13)C(=O)c1ccccc1C2=O,11.7
2,CCCOC(=O)C1=C(C)NC2=C(C(=O)CCC2)C1c1cccc(OC)c1OC (centres undefined),-0.62
3,CCOC(=O)N1CCN(C(=O)NC2CCCCC2)CC1,3.74
4,CC(C)N1CCc2c(sc(NC(=O)c3cc4cc([N+](=O)[O-])ccc4s3)c2C(N)=O)C1,7.47
5,Cc1ccc(S(=O)(=O)c2nc(-c3cccs3)oc2NCCCN(C)C)cc1,-5.47 (active)
6,CCc1c(C(=O)Nc2ccncc2)csc1C,-4.62 (active)
7,CCc1c(C)nc2ncnn2c1N1CCC(C(=O)Nc2ccc(C)cc2)CC1,-5.25 (active)
8,CC(=O)Oc1ccc2c(=O)c(-c3ccccc3)c(C)oc2c1,-0.21
9,Cc1cc(C)nc(SCc2ccc(C(=O)N/N=C/c3cccc(O)c3O)cc2)n1,-3.45 (active)
10,Cc1ccc(C(C)C)c(OCc2nn(CC(=O)c3ccc(Cl)cc3)c3[n+]2CCCCC3)c1,-4.3 (active)
11,CCCC1CC(=O)OC1(C)C(=O)CSc1n[nH]c(-c2ccccc2)n1 (centres undefined),-5.89 (active)
12,CCN(CC)c1ccc2cc(-c3nnc(-c4ccncc4)o3)c(=O)oc2c1,4.43
13,COc1ccccc1NC(=O)/C=C1\SCC(=O)N1C,4.67
14,CCc1cc2c(=O)n(Cc3ccco3)c(SCC(=O)N3CCCc4ccccc43)nc2s1,-3.14 (active)
15,Fc1ccc(C2CC(c3ccco3)=NN2c2ccccc2)cc1 (centres undefined),3.51
16,CCN(CC)c1ccc(/C=N/N2CCN(Cc3ccc(Cl)cc3)CC2)c(O)c1,-5.88 (active)
17,c1ccc2c3c([nH]c2c1)C1(CCCCC1)NCC3,-0.6
18,CC(C)Oc1ccccc1C1CC(=O)Nc2cc3c(cc21)OCCO3 (centres undefined),-4.18 (active)
19,CCCCN1C(=O)/C(=C/C=C2\N(C)c3ccccc3C2(C)C)SC1=S,10.9
20,CCN(CC)C(=O)c1sc2nc(-c3cccs3)cc(-c3cccs3)c2c1N,4.15
21,COc1ccc2nc(SCC(=O)Nc3c(C)cccc3C)[nH]c2c1,3.26
22,CC(=O)Cc1cc(O)c2ccccc2c1OC(=O)c1ccc(Br)cc1,8.75
23,O=S(=O)(c1ccc(OCC(O)CN2CCN(c3ccc(F)cc3)CC2)cc1)N1CCOCC1 (centres undefined),-4.17 (active)
24,COc1ccc(CNC(=O)/C=C/c2ccco2)cc1OC,1.08

row,Structure (SMILES),z-score
1,Cc1c(C(=O)O)cccc1-c1ccc(/C=C2/NC(=O)N(c3ccccc3)C2=O)o1,3.88
2,COc1ccc(C(=O)Nc2ccc(S(=O)(=O)Nc3nccnc3OC)cc2)cc1OC,-3.5 (active)
3,COC(=O)c1cc(Nc2cc(C)c3ccc(O)cc3n2)cc(C(=O)OC)c1,-3.19 (active)
4,O=C(O)c1cc([N+](=O)[O-])c(NCCC2=CCCCC2)c([N+](=O)[O-])c1,0.74
5,N#C/C(=C/c1ccc(N2CCCCCC2)o1)c1ccc(Cl)cc1,16.2
6,O=C(Nc1ccccc1)Nc1ccc(-n2ccc(C(F)(F)F)n2)cc1,-3.4 (active)
7,COC(=O)c1cc2c(-c3ccccc3)c(C)c3ccccn3c-2c1C(=O)OC,4.22
8,Cc1cc2nc3c(=O)n(C4CCCCC4)c(=O)[nH]c3nc2cc1N,7.94
9,O=C(c1cc([N+](=O)[O-])ccc1N1CCCC1)N1CCCC1,3.06
10,O=C(CSc1ccc2ccccc2c1)NCCc1ccc(O)c(O)c1,-3.3 (active)
11,c1ccc(-c2ccc(-c3nccc4ccccc34)[nH]2)cc1,4.38
12,Cc1cc(Cl)n2nc(C)c(-c3ccc(Cl)cc3)c2n1,-5.26 (active)
13,CCOc1ccc(NC(=O)N2CCCC2C(=O)NCC2CCCO2)cc1 (centres undefined),-3.14 (active)
14,O=C(NCc1cccs1)c1ccc(N2CCCCC2)nc1,3.41
15,COc1ccc(CC(=S)N2CCOCC2)cc1,-4.87 (active)
16,CCn1c(C2CC(=O)N(Cc3ccccc3)C2)nc2ccccc21 (centres undefined),-5.96 (active)
17,Cc1noc(/C=C/c2ccc(-c3ccccc3Cl)o2)c1[N+](=O)[O-],8.03
18,CCN(CC)S(=O)(=O)c1cccc(S(=O)(=O)c2cccc(S(=O)(=O)N(CC)CC)c2)c1,-4.75 (active)
19,c1ccc(Cn2nnnc2C(c2ccccc2)N2CCN(c3nc4ccccc4s3)CC2)cc1 (centres undefined),-3.45 (active)
20,N/C(=N\OC(=O)C1CCCCC1)c1cccc([N+](=O)[O-])c1,3.01
21,C/C(=C\c1ccccc1)CN1CCN(c2ccccc2)CC1,1.49
22,COc1ccc(-c2nnc(SCC(=O)N(Cc3ccccc3)C(C)(C)C)o2)cc1OC,-5.96 (active)
23,Oc1ccc2ccccc2c1N=Nc1ccccn1,-8.6 (active)
24,O=C(c1cccc([N+](=O)[O-])c1)N1CCCN(C(=O)c2cccc([N+](=O)[O-])c2)CC1,-7.17 (active)

row,Structure (SMILES),z-score
1,CN(C)C=Nc1ccc2nn(-c3ccccc3)nc2c1,3.14
2,O=C(NC1CCCC1)c1c[nH]c2ccc(F)cc2c1=O,-3.28 (active)
3,CSc1nc2ccc(S(N)(=O)=O)cc2s1,-4.36 (active)
4,Cc1ccc(SCCC(=O)N/N=C/c2ccncc2)cc1,1.59
5,CC(/C=N/NC(=O)c1ccncc1)=C\c1ccc(C(C)C)cc1,3.19
6,O=c1c2ccccc2nc(-c2ccco2)n1/N=C/c1ccco1,2.3
7,O=c1c(Cl)c2oc3ccccc3nc-2c2ccccc12,6.06
8,COc1cc(N2CCCC2)c(OC)cc1/C=c1/sc2nc3ccccc3n2c1=O,16.8
9,COCCCNc1c2c3c(cccc3[nH]c1=O)C(=O)c1ccccc1-2,13.6
10,COc1cnc(-c2ccccn2)nc1NC(C)C,-4.73 (active)
11,O=c1c(-c2ccccc2)coc2cc(O)ccc12,0.33
12,COC(=O)c1c[nH]n2c(=O)c(Cc3ccc(F)cc3Cl)c(C)nc12,3.42
13,CCCCNC(=O)/C(C#N)=c1\s/c(=C\c2ccccc2OC(F)F)c(=O)n1CCCOC,4.53
14,Cc1ccccc1-c1nnc(-c2ccc(Cl)cc2)o1,3.54
15,COc1ccc2c(c1)C(C)=CC(C)(C)N2C(=O)CNCc1ccc2c(c1)OCO2,-4.43 (active)
16,O=C(c1ccco1)N1CCN(C(=O)c2cc3sccc3n2Cc2ccccc2)CC1,-3.22 (active)
17,COc1cccc(N2CCN(c3ncnc4c3[nH]c3ccc(F)cc34)CC2C)c1 (centres undefined),-3.69 (active)
18,O=C(NC1CC1)C1CCCN1C(=O)NC1CCCCC1 (centres undefined),2.65
19,Cc1c(CNC(=O)c2nn3c(c2Cl)NC(c2ccccc2)CC3C(F)(F)F)cnn1C (centres undefined),-4.22 (active)
20,CCNc1c2c3c(cccc3n(C)c1=O)C(=O)c1ccccc1-2,15.6
21,N#C/C(=C/c1ccc(O)c([N+](=O)[O-])c1)C(=O)Nc1ccccc1,1.31
22,C[n+]1cc(C(=O)N2CCCCC2)ccc1/C=C/c1c[nH]c2ccccc12,3.95
23,COc1cc(C(=O)Oc2ccccc2/C=N/NC(=O)c2ccc(C)c(Cl)c2)cc(OC)c1OC,-5.2 (active)
24,COc1cccc(S(=O)(=O)NCc2ccc(C(=O)Nc3ccc(Cl)c(Cl)c3)cc2)c1,3.13

row,Structure (SMILES),z-score
1,CC(=O)Nc1ccc2nc(NC(=O)COc3cccc(C)c3)sc2c1,1.98
2,COc1ccc(-c2ccc(-c3nnc(Cc4ccc(OC)c(OC)c4)o3)cc2)cc1,-4.88 (active)
3,CCC(Sc1nnc(C)s1)C(=O)Nc1nccs1 (centres undefined),1.54
4,CCOC(=O)C1=C(C)NC(=O)NC1c1ccc(N2CCC(c3ccccc3)=N2)cc1 (centres undefined),4.29
5,C=CCC(c1ccccc1)N(C(C)=O)c1ccco1 (centres undefined),3.62
6,O=C(NCCCN1CCCCCC1)C1CC(=O)N(C2CCCC2)C1 (centres undefined),4.02
7,CN(C)c1ccc(/C=C/C(O)=C2/C(=O)N(C)C3(C)CC2c2ccccc2O3)cc1 (centres undefined),3.04
8,O=C(COc1ccc(Cl)cc1)NCc1nnc(SCC(=O)NC2CCCCC2)o1,3.28
9,Cc1[nH]c2ccccc2c1/C=N/Nc1ccc([N+](=O)[O-])cc1S(=O)(=O)Nc1ccc(Cl)cc1,9.19
10,CCC(=O)Nc1ccc(C(=O)OCC(=O)c2ccc(C)c([N+](=O)[O-])c2)cc1,3.37
11,Cc1cc(C)cc(-n2c(=O)c3sccc3n(CC(=O)NCc3ccco3)c2=O)c1,4.64
12,Oc1c(/C=C/C=C/C=Nc2ccccc2)sc(=S)n1Cc1ccccc1,3.27
13,N#Cc1ccc(CSc2nnc(NC(=O)c3ccc4ncsc4c3)s2)cc1,4.4
14,N#C/C(=C\c1ccc(N2CCOCC2)o1)c1nc2ccccc2[nH]1,8.22
15,COc1ccc(-n2c(Cc3cccn3C)nnc2SCC(=O)Nc2cccc(C)c2C)cc1,3.05
16,CCCCNC(=O)CSc1cc(=O)n(C)c2ccccc12,-4.57 (active)
17,Cc1nnc(SCC(=O)c2cc(C)n(-c3ccc4c(c3)OCO4)c2C)s1,-4.16 (active)
18,O=C(O)c1ccccc1N/N=C/c1c(Sc2nnnn2-c2ccccc2)nc2ccccn2c1=O,9.93
19,Cc1ccc(S(=O)(=O)C(C#N)c2nc3ccccc3nc2N2CCC(C)CC2)cc1 (centres undefined),3.75
20,CCc1cc(C(=O)OC)c(NC(=O)CC2Sc3ccc(C(F)(F)F)cc3NC2=O)s1 (centres undefined),3.33
21,COc1ccc(-c2cc(C(F)F)n3ncc(C(=O)NCC4CCCO4)c3n2)cc1 (centres undefined),-5.37 (active)
22,O=C(c1ccc2c(c1)OCO2)N1CCN(c2ccccn2)CC1,-5.54 (active)

# Reference: PubChem BioAssay AID1628 (Sanford-Burnham Center for Chemical Genomics, 2009)
